Compound activity deposited in PubChem BioAssay by several laboratories.
An excerpt weighted towards active compounds, which were near 1.1% of everything screened.
Sa RN4220 lethal = S. aureus RN4220 growth inhibition | 0.33% of 330,000 active | inhibition, % (no concentration beside the values) | OD600, 16 h; in the data active = inhibition above about 85%;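 note: plate controls were untreated cells for no effect and reference antibiotic for full effect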
Mtb hypoxia inh = inhibitors of hypoxia-regulated fluorescent reporter in Mycobacterium tuberculosis; fluorescence inhibition, % (no concentration beside the values); 0.1% of 300,000 active; M. tuberculosis hypoxia-regulated fluorescent reporter, fluorescence; AID 1159583; in the data active = fluorescence inhibition mostly above about 23%, no sharp cut-off; inactive = mostly below about 17%
SSB-PriA inh = blocks PriA binding to SSB C-terminal tail; AID 1272365; 0.6% of 430,000 active; inhibition, % at 33 µM; AlphaScreen SSBct-PriA binding, biotinylated peptide; in the data active = inhibition mostly above about 37%, no sharp cut-off; inactive = mostly below about 20%;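 note: plate controls were negative control peptide for no effect and reference peptide for full effect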
ugtP null kill = kills S. aureus RN4220 lacking UgtP | S. aureus RN4220 ugtP deletion, OD600 growth, 16 h | growth inhibition, % (no concentration beside the values) | 0.54% of 330,000 active | AID 1259309; in the data active = growth inhibition above about 68%;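 note: plate controls were untreated wells for no effect and antibiotic for full effect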
An asterisk follows results filed as active; / = no result shown; ! = not confirmed by another sample.

SMILES	Sa RN4220 lethal	Mtb hypoxia inh	SSB-PriA inh	ugtP null kill
CCOc1ccc2nc(N=Cc3c(C)[nH]n(-c4ccc(C)cc4)c3=O)sc2c1	-4	1	-5	1
N#CC(c1ccc(Cl)cc1)c1ccc2c(C(F)(F)F)cc(C(F)(F)F)nc2n1 (configuration not stated)	101*	/	23	101*
O=[N+]([O-])c1ccc(Nc2ccccc2O)c2nonc12	38	/	41*	47
CCC(=O)Nc1nc(-c2ccccn2)cs1	/	/	18	/
C=C1CC[C@@]2(O)[C@H]3Cc4ccc(O)c5c4[C@@]2(CCN3CC2CC2)[C@H]1O5	/	/	41*	/
COC(=O)c1ccccc1NC(=O)c1ccccc1OC	6	/	-38	-1
C=C1c2cccc(O)c2C(O)=C2C(=O)[C@]3(O)C(O)=C(C(N)=O)C(=O)[C@@H](N(C)C)[C@@H]3[C@@H](O)[C@H]12	100*	/	7	99*
CC(C)(C)C(=O)NCCOc1ccc2nnc(-c3ccccc3)n2n1	/	/	-14	/
Nc1ccccc1Nc1cccc(C(F)(F)F)c1	5	1	43*	-9
Cc1ccc(-c2nn(-c3ccccc3)cc2CNCc2ccccc2)cc1	61	13	-16	97*
CCCn1c(=O)c(C(=O)NNS(=O)(=O)c2ccc(NC(=O)OC)cc2)c(O)c2ccccc21	97*	-1	-1	97*
COc1ccc([N+](=O)[O-])c(S(=O)(=O)c2ccccc2)n1	42	20	-13	96*
O=C(NC[C@H]1CCCN1c1nccs1)c1c[nH]c2ccccc12	/	/	5	/
COc1ccc(NC(C)C(=O)NN=Cc2ccc([N+](=O)[O-])s2)cc1 (configuration not stated)	17	43*	26	22
Cc1cc(C(=O)NN=Cc2ccc([N+](=O)[O-])s2)n[nH]1	100*	/	/	98*
CCC(CO)Oc1cc(NCc2ccccc2)c2ncn(C(C)C)c2c1 (configuration not stated)	6	12	12	-6
O=C(Nc1nc(-c2ccccn2)cs1)C1CC1	5	-2	104*	2
CCSc1nc(C2CC2)cc(-c2cccs2)c1C#N	8	6	-14	93*
CC(C)C[C@@H]1CN=C(N)N1C[C@@H]1CCCN1C[C@H](C)N1C[C@@H](Cc2ccccc2)N(CCc2ccc(Cl)c(Cl)c2)C1=N	/	/	-3	/
CN(C)C(=S)NN=C(c1ccccn1)c1ccccn1	/	/	162*	/
O=C(Nc1cccc(C(F)(F)F)c1)c1cc(OCc2ccccc2)no1	/	/	-25	/
COc1cccc2sc(Nc3nc(-c4nc5ccccc5s4)cs3)nc12	/	/	-12	/
OC(Cn1ccnc1)c1ccc(Cl)cc1Cl (configuration not stated)	11	4	-3	4
C#CCOCCOCCOCCNc1nc(N2CCN(C(=O)CCCCCCCCCCNC(=O)[C@H]([C@@H](C)CC)n3cc(CCCCCN)nn3)CC2)nc(N2CCN(C(=O)CCCCCCCCCCNC(=O)[C@H](CO)n3cc(CCCCCN)nn3)CC2)n1	/	/	14	/
Cc1nsc(C(=O)N2CCN(C(=O)c3ccco3)CC2)n1	/	/	-7	/
SMILES	Sa RN4220 lethal	Mtb hypoxia inh	SSB-PriA inh	ugtP null kill
Cn1ccnc1SCC1CCN(C(=O)c2cccs2)CC1	/	/	35*	/
CCn1ccc(C(=O)Nc2nnc(-c3ccno3)o2)n1	/	/	28*	/
CCN(CC)CCN(C(=O)c1ccc(S(=O)(=O)N(C)Cc2ccccc2)cc1)c1nc2c(C)cccc2s1	/	/	24	/
CCCC(=O)Nc1c(C(=O)OCC)[nH]c2ccccc12	3	6	39*	9
O=C(NCCc1ccc(Cl)cc1)c1ccc(CS(=O)Cc2ccc(Cl)cc2)o1 (configuration not stated)	-2	7	-1	99*
COc1ccc(N2CC(C(=O)Nc3nnc(-c4ccnn4C)o3)CC2=O)cc1 (configuration not stated)	/	/	71*	/
Cc1noc(-c2sccc2NC(=O)c2cc(C)oc2C)n1	/	/	-9	/
Cc1nnc2ccc(N3CCN(S(=O)(=O)c4cc(F)ccc4F)CC3)nn12	/	/	-1	/
Cc1cc(C(O)CCNS(=O)(=O)CCc2ccccc2)c(C)o1 (configuration not stated)	/	/	-15	/
CCN(CC)CCCNc1nc2cc(OC)c(OC)cc2c2nc(-c3cccnc3)nn12	5	39*	5	51
Cc1ccc(C(C)C)cc1S(=O)(=O)N1CCc2ccccc2C1	/	/	-64	/
C(C#CCCCCCCCCC[n+]1ccccc1)#CCCCCCCCCC[n+]1ccccc1	100*	/	-2	101*
C=CCOc1cccc(C2C(C(=O)c3cc4ccccc4o3)=C(O)C(=O)N2c2cc(C)on2)c1 (configuration not stated)	100*	-8	-17	100*
CCCN(CC(=O)Nc1ccccc1Br)CC(=O)Nc1ccc(F)c(F)c1F	4	6	-12	-3
O=C(CCCc1ccccc1)N1CCN(c2ncnc3c2nnn3-c2ccccc2)CC1	/	/	-10	/
O=C(NCC(c1cccs1)S(=O)(=O)c1ccc(F)cc1)C1(c2cccs2)CCCC1 (configuration not stated)	/	/	-7	/
CCCCN(C)S(=O)(=O)c1ccc(C(=O)Nc2nnc(Cc3cccs3)o2)cc1	/	/	58*	/
O=C(c1ccc(Cl)s1)N1CC(c2nc(-c3ccc[nH]c3=O)no2)C1	/	/	-18	/
CN(C)c1ccc(NC(=O)Nc2csc3ccccc23)cc1	/	/	40*	/
Cc1nc2ccccc2n1N=Cc1ccc([N+](=O)[O-])o1	101*	/	-6	100*
COc1ccc(N2CCCS2(=O)=O)cc1NC(=O)C(=O)NCC1(c2cccs2)CCOCC1	/	/	7	/
c1nc(NC2CCCCCCCCCCC2)c2cn[nH]c2n1	/	/	-6	/
CCN(Cc1ccccc1)S(=O)(=O)c1ccc(C(=O)N(CCCN(C)C)c2nc3cc(OC)ccc3s2)cc1	-1	11	51*!	-7
O=C(NCc1cc(-c2cccs2)n(C2CCCC2)n1)Nc1cccs1	/	/	4	/
COc1ccc(-c2c(-c3ccc(S(C)(=O)=O)cc3)sc3ccc(OC)cc23)cc1	/	/	-21	/
SMILES	Sa RN4220 lethal	Mtb hypoxia inh	SSB-PriA inh	ugtP null kill
O=C1CCc2cc(S(=O)(=O)NCCC3=CCCCC3)cc3c2N1CCC3	/	/	-2	/
O=C(c1ccccc1)c1cnc2cc3c(cc2c1N1CCN(c2cccc(Cl)c2)CC1)OCCO3	/	/	-3	/
Cc1ccc(S(=O)(=O)N2CCCc3ccc(NC(=O)C(=O)Nc4ccc(C)c(F)c4)cc32)cc1	/	/	-12	/
O=C(NN=Cc1cc([N+](=O)[O-])ccc1O)Nc1ccccc1	91*	7	-13	71
COc1cccc(NC2=Nc3cccc4cccc2c34)c1	0	-3	41*	-15
CCOc1ccc(S(=O)(=O)Nc2ccc3c(c2)N(C(=O)C(C)(C)C)CC3)cc1F	/	/	4	/
CCOc1ccc(C=NN(C)c2ccccc2)cc1OC	10	9	39*	17
COc1ccc(OC)c(S(=O)(=O)NCCn2ccnc2-c2ncccn2)c1	/	/	91*	/
O=C(NCc1nccc(N2CCCCC2)n1)c1cccc(F)c1	/	/	-5	/
Clc1cccc(CSc2nccn2-c2ccccc2)c1	11	/	53*	16
O=C(Nc1cccc(O)c1)c1cccc(C(=O)Nc2cccc(O)c2)c1	0	47*	32	4
COc1ccc(OCc2nc(C#N)c(NCCCn3ccnc3)o2)cc1	2	1	-7	-6
